Among the data in PubChem BioAssay (NCI) are growth values, retold here.

Holding throughout (assay): NCI-60 one-dose screen, 48 h (100 = growth as untreated, 0 = no growth, -100 = all killed)
Holding throughout (conditions): 10 µM unless noted

Assay [1] concerns DU-145 prostate.
For assay [2], the system named is MALME-3M melanoma.
The test system of assay [3] is MDA-MB-231 breast.
For assay [4], the system named is RXF 393 renal.
The subject of assay [5] is SF-268 CNS.
Assay [6] deals with SF-295 CNS.
Assay [7] concerns SF-539 CNS.
The subject of assay [8] is UACC-257 melanoma.
The subject of assay [9] is M14 melanoma.

This is part of a sample that, as a whole, favours compounds with a hit. Of some 83,000 tested, about 20% had one in any assay.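 For each line, cells grew in 96-well plates with the test compound present at a single concentration for 48 hours.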 Unmarked numbers belong to inactive results. Active and inactive are the calls of the source. Rule for the calls: active = growth percent below 10; inactive = the rest.

For the compound `COc1ccc(-c2nc(SCC(=O)Nc3ccc(C(=O)/C=C/c4ccc(Cl)cc4)cc3)[nH]c(=O)c2C#N)cc1`, the growth in assay [1] was 103%; in assay [2], 95.4%; in [3] it was 38.1%; in [4], 97.3%; in assay [5] it was 102%; in [6], 98.5%. The growth in assay [7] is 85.8%; in assay [8] it was 102%; in assay [9], 77.9%.
In the case of `O=C1c2ccccc2OC=C(c2ccccc2)N1CCCCNc1ccc(S(=O)(=O)Nc2ncccn2)cc1`, the growth in assay [1] was 109%; in assay [2], 110%; in assay [3], 96.8%; in assay [4] it was 98.9%; in assay [5], 91%; in assay [6], 94%. Besides, the growth is 102% in [7], 91.6% in [8] and 99.6% in assay [9].
On to `CCN(CC)c1ccc2c(c1)Oc1nc(N)c(C#N)c(N)c1C2Sc1ccc(SC)cc1` (stereo unspecified), for which the growth was -48% (active) in [1]; -15.9% (active) in assay [2]; -39.3% (active) in assay [3]; -67.6% (active) in [4]; 4.56% (active) in assay [5]; -54.2% (active) in [6]. The figures for the growth in [7], in assay [8] and in [9] were -71.8% (active), 55.6% and -42.3% (active), respectively.
`CCCCC[C@H]1C/C=C2/C(=O)C=C[C@@H]2C/C=C\CCCC(=O)O1`: the growth in assay [1] was -32.4% (active); in [2], -24.8% (active); in assay [3], 7.59% (active); in assay [4], -89.9% (active); in [5], 3.72% (active); in assay [6] it was -33.5% (active). Besides, the results for the growth in assay [7], in assay [8] and in assay [9] were -71.4% (active), -49.4% (active) and -29.3% (active), respectively.
As for `COc1cc2c(cc1O)CC[C@@H]1[C@@H]2CC[C@]2(C)[C@@H](OCCCN(C)C)CC[C@@H]12`, the growth in assay [1] was -10.3% (active); in assay [2], -76.1% (active); in [3], -70.2% (active); in assay [4], -88.3% (active); in assay [5], -24.3% (active); in assay [6] it was -79.8% (active). The values for the growth in [7], in assay [8] and in assay [9] were -85% (active), -77.4% (active) and -78.8% (active), respectively.
For the compound `CN(C)c1ccc(N=Nc2ccccn2)c(O)c1`, the growth in assay [1] was 21.6%; in assay [2] it was 13.8%; in assay [3], 36.7%; in assay [4], 46.3%; in [5] it was 14.6%; in assay [6], 19.9%. Moreover, the results for the growth in [7], in [8] and in assay [9] were 0.733% (active), -9.35% (active) and -2.06% (active), respectively.
In the case of `CCc1c(Nc2ccccc2C)nc(N)[nH]c1=O`, the growth in assay [1] was 111%; in assay [2] it was 102%; in assay [3], 114%; in assay [4], 112%; in [5], 101%; in [6], 105%. The growth is 103% in [7], 115% in assay [8] and 106% in [9].
In the case of `O=C1/C(=C/c2ccccc2O)N=C2SCCCN12`, the growth was 103% in assay [1]; 95.1% in [2]; 78.8% in [3]; 112% in assay [4]; 99.5% in [5]; 98.6% in assay [6]. Moreover, the results for the growth in assay [7], in assay [8] and in assay [9] were 95.4%, 103% and 102%, respectively.
`Cc1cc(N2CCCCCC2)nc(NC2CCCC(Nc3ccnc4cc(Cl)ccc34)C2)n1` (stereo unspecified): the growth was -70.7% (active) in [1]; -89% (active) in assay [2]; -88.5% (active) in [3]; -81% (active) in [4]; -70% (active) in [5]; -85.1% (active) in [6]. Besides, the figures for the growth in assay [7], in assay [8] and in assay [9] were -92.1% (active), -78.9% (active) and -86.5% (active), respectively.
As to `CC1=C(O)C(=O)C(C(C#N)(C#N)C(C#N)C#N)C1` (stereo unspecified), the growth in [1] is 94.7%; in [2], 113%; in assay [3], 124%; in assay [4], 110%; in assay [5], 84.4%; in [6], 101%. Also, the figures for the growth in assay [7], in assay [8] and in [9] were 104%, 105% and 101%, respectively.
For the compound `COc1ccc(-c2cc(-c3ccc(Nc4ccnc5cc(Cl)ccc45)cc3)nc(N3CCOCC3)n2)cc1`, the growth is 21.7% in assay [1]; -39.1% (active) in assay [2]; 52.4% in assay [3]; 34.9% in [4]; 72.1% in assay [5]; 94.6% in [6]. Further, the figures for the growth in assay [7], in assay [8] and in assay [9] were -41.1% (active), 79% and 12.9%, respectively.
Turning to `OCCN1CCN(c2nc(Nc3ccc(-c4nc5ccccc5[nH]4)cc3)c3cn[nH]c3n2)CC1`, the growth is -87.1% (active) in assay [1]; -74.2% (active) in assay [2]; -77% (active) in [3]; -93.6% (active) in assay [4]; -80.9% (active) in assay [5]; -96% (active) in [6]. Further, the growth in assay [7] was -85.4% (active); in [8], -89% (active); in assay [9] it was -78.3% (active).
In the case of `CCNC(=O)Oc1ccc(/C(=C(\C)c2ccc(Cl)cc2)c2ccc(OCCN(CC)CC)cc2)cc1`, the growth in assay [1] was 67.6%; in [2], -50.6% (active); in assay [3] it was 44.3%; in assay [4], 31.4%; in assay [5] it was 51.7%; in [6] it was 21.3%. The growth in [7] is 58.2%; in [8], -54.9% (active); in assay [9] it was -63.3% (active).
`COc1ccc(CN2c3ccccc3Oc3ccccc32)cc1F`: the growth is 95.9% in assay [1]; 59.2% in [2]; 53.1% in assay [3]; 84.5% in assay [4]; 84.7% in assay [5]; 33% in assay [6]. In addition, the growth was 64.7% in [7], 58.9% in assay [8] and 33.6% in [9].
